# Assay outcomes: PubChem BioAssay, National Center for Advancing Translational Sciences (NCATS)
# The full list was thinned out, with hits kept by preference.
# SARS PLpro yeast: qHTS of Yeast-based Assay for SARS-CoV PLP | S. cerevisiae expressing SARS-CoV PLpro, growth rescue | Potency, µM (doses to about 32.9 µM), inactives show top-dose activity, positive = growth rescue, actives largely listed as activators | 0.19% of 330,000 active | AID 485353, 2010; calls by dose curve; further: potency means the concentration at half of the fitted maximal effect; 0% is about no effect; nearly all actives have a fitted effect of over 55% in size
# Shiga inhibitor: A qHTS for Small Molecule Inhibitors of Shiga Toxin; Vero cells, Shiga toxin protein synthesis inhibition reporter; inhibition, % at 38.7 µM; 9.2% of 290,000 active; in the data active means inhibition mostly above about 28%, no sharp cut-off; inactive means mostly below about 43%; further: 0% is about no effect
# CHX counter-1: Cycloheximide Counterscreen for Small Molecule Inhibitors of Shiga Toxin. cell reporter, cycloheximide protein synthesis inhibition counterscreen. max response, %. 12% of 300,000 active. AID 2314, 2010; in the data active means max response mostly above about 13%, no sharp cut-off; inactive means mostly below about 14%; further: read at 38.3 µM for the half of the compounds with a filed dose; 0% is about no effect
# AmpC detergent: qHTS Inhibitors of AmpC Beta-Lactamase (assay with detergent); Potency, µM (top dose mostly 114 µM), without a hit: top-dose activity change, negative = inhibition, actives largely listed as inhibitors; AmpC hydrolysis of nitrocefin, absorbance 480 nm, 0.01% Triton; 0.041% of 370,000 active; P00811;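 further: potency means the concentration at half of the fitted maximal effect; 0% = no-compound wells and -100% = no-enzyme wells; nearly all actives have a fitted effect of over 25% in size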
# Target sequence (P00811 whole entry, looked up): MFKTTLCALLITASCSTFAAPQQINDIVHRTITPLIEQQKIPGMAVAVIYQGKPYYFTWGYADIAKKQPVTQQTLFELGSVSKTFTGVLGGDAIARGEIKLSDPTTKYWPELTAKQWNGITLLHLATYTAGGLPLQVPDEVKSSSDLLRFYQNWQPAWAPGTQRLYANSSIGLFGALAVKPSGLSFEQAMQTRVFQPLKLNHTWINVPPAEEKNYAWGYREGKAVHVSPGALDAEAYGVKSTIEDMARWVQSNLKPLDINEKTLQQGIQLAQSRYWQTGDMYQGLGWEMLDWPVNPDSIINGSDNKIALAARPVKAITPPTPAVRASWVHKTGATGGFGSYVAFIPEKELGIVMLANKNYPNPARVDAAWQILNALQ
#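 AmpC (5.3 nM in the dispensed reagent) in 20 mM phosphate pH 7.0 with 0.01% (detergent screen) or 0.0001% Triton X-100 was preincubated with compounds for 15 min at room temperature. Nitrocefin was then added from an 800 uM solution, and hydrolysis was followed at 480 nm.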
# AmpC inh no detg: qHTS Inhibitors of AmpC Beta-Lactamase (assay without detergent) | AmpC nitrocefin hydrolysis, absorbance 480 nm, 0.0001% Triton | Potency, µM (series often up to 57.1 µM), for the others: at the top dose activity change, negative = inhibition, usual class: inhibitors | 0.52% of 330,000 active;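 further: potency means the concentration at half of the fitted maximal effect; plate controls were no compound for no effect and no enzyme for full effect; nearly all actives have a fitted effect of over 20% in size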
#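 AmpC (5.3 nM in the dispensed reagent) in 20 mM phosphate pH 7.0 with 0.01% (detergent screen) or 0.0001% Triton X-100 was preincubated with compounds for 15 min at room temperature. Nitrocefin was then added from an 800 uM solution, and hydrolysis was followed at 480 nm.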
# AMA1-RON2 inh: qHTS for Inhibitors of AMA1-RON; Towards Development of Antimalarial Drug Lead: Primary Screen. 0.2% of 360,000 active. Plasmodium falciparum AMA1 (3D7) - RON2 peptide interaction. AlphaScreen AMA1-biotinylated RON2 peptide binding. Potency, µM (series often up to 58.2 µM), without a hit: at the highest dose activity change, negative = inhibition, actives largely listed as inhibitors;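 further: potency means the concentration at half of the fitted maximal effect; 0% = vehicle wells and -100% = peptide control; nearly all actives have a fitted effect of over 45% in size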
#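 AMA1 (3D7) with his tag at 25 nM final met compounds first, then biotinylated RON2 peptide at 25 nM; detection used donor plus acceptor beads, 10 µg/mL apiece, read by AlphaScreen after 30 min at room temperature.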
# CHX counter-2: Cycloheximide Counterscreen for Small Molecule Inhibitors of Shiga Toxin (Confirmatory). AID 2318, 2010. shares compounds with Shiga inhibitor. Cycloheximide counterscreen, protein synthesis reporter, Shiga toxin assay. 3% of 510 active. Potency, µM (titrated, usually from 38.3 µM), inactives show at the highest dose activity (activation), most hits filed as activators; calls by dose curve; further: potency means the concentration at half of the fitted maximal effect; 0% is about no effect
# Numbers without * were called inactive; ? = inconclusive; . = no result given; + = active, no number. Unless noted, the call rests on the fitted dose curve; in most records, active means well fitted curve in the direction sought with a large enough effect; inconclusive means small, poorly fitted or top-dose-only effect, or another doubt; inactive means no such curve, though single readings can be large; an effect the other way counts as inactive or inconclusive.
SMILES,SARS PLpro yeast,Shiga inhibitor,CHX counter-1,AmpC detergent,AmpC inh no detg,AMA1-RON2 inh,CHX counter-2
Cc1noc(C)c1C(=O)Nc1ccc2c(c1)CCC2,.,73.2*,8.3,-8.8%,.,6.5%,-2.1%
COc1ccc(C(=O)NCC(c2ccco2)S(=O)(=O)c2ccc(F)cc2)cc1 (stereo not given),.,.,.,-1.9%,.,.,.
O=C1NC(=Nc2ccc(O)cc2)S/C1=C\C=C\c1ccco1,0.5%,47.2*,2.5,1.8%,17.8µM*,-10.5%,?
O=C(N/N=C/c1c[nH]c2ccccc12)c1ccncc1,-7.4%,13.5,-0.8,-5.4%,-9.4%,51.3%,.
CN(C)S(=O)(=O)c1ccc(C(=O)OCC(=O)c2ccc3c(c2)NC(=O)CO3)cc1,0.9%,42.3*,2.1,0.3%,-18.0%,20.3%,-2.9%
COc1ccc(Cn2nnnc2C(C(C)C)N(Cc2ccco2)Cc2cccs2)cc1 (stereo not given),-6.2%,44.3*,7.5,-1.3%,-18.3%,-5.8%,0.4%
COC(=O)c1ccc(Cl)c(NC(=O)c2cccc([N+](=O)[O-])c2C)c1,0.3%,-9.5,-2.5,0.4%,-19.6%,19.4%,.
Nc1ncnc2c1ncn2[C@@H]1O[C@H](CO)[C@@H](O)[C@@H]1O,.,.,.,.,.,-14.8%,.
Cc1nn(C(C)C(=O)NC2CCC(C)CC2)c(=O)c2nn(-c3ccccc3)c(C)c12 (stereo not given),-2.0%,30.6*,-1.7,-4.7%,5.7%,-4.3%,?
COc1ccc(-c2nn3c(-c4ccccc4)nnc3s2)cc1,-0.1%,27.5,10.4,-5.0%,76.1%,-8.9%,.
Cn1c(COc2ccccc2)nnc1SCC(=O)Nc1ccc(N2CCOCC2)cc1,-8.5%,-6.2,-8.4,6.0%,-0.8%,-2.9%,.
COc1ccc(/C=C/c2nnc(NC(=O)CSc3ccc(Cl)cc3)s2)cc1,-9.6%,37.3*,8.3,-3.8%,-35.8%,18.5%,?
Cc1cc(NC(=O)/C=C/c2ccc(Br)cc2)no1,1.9%,56.5*,6.6,?,-20.6%,8.0%,?
CCn1c(O)c(C2=NCCCC2)c2ccccc21,-9.0%,125.0*,-1.4,-11.8%,0.2%,-10.0%,1.5%
Cc1cnc(NC(=O)c2c(Cl)cnn2C)s1,-7.7%,39.7*,6.3,-3.6%,-10.7%,41.0%,0.9%
CC1(C(=O)NCCc2c[nH]c3ccccc23)C=CCN1C(=O)c1ccccc1 (stereo not given),-14.5%,7.0,8.6,-20.8%,-30.2%,-2.6%,.
Cn1cnnc1SCC(=O)NCc1ccccc1,0.5%,2.6,2.0,-0.3%,-5.9%,4.9%,.
CCCn1nnc(NC(=O)COc2ccc(C3CCCCC3)cc2)n1,-7.6%,75.4*,-4.0,?,46.5%,-0.1%,-0.5%
CCOC(=O)c1cccc(NC(=O)c2cccs2)c1,-13.6%,12.2,18.5,-10.2%,-25.5%,-1.8%,.
CC1CCCCC1NC(=O)COC(=O)c1ccc(S(=O)(=O)NCc2ccco2)cc1 (stereo not given),-5.0%,-5.0,-2.6,-5.9%,-6.6%,-18.7%,.
Cc1ccc(N(CC(=O)NCc2ccco2)C(=O)CCC(=O)Nc2nccs2)c(C)c1,-0.6%,27.2*,9.4,?,18.6%,2.8%,-1.2%
COc1ccc(C2=NN(C(=O)c3ccco3)C(c3cc4ccccc4nc3Cl)C2)cc1 (stereo not given),-2.1%,27.6*,5.5,-12.9%,-15.4%,-6.3%,-0.2%
O=S(=O)(NCc1ccc2c(c1)OCO2)c1ccc2oc3ccccc3c2c1,.,.,.,.,.,-8.8%,.
CCN(CC)CCOC(=O)c1ccc(NC(=O)Cn2ncc3c([nH]c4ccc(C)cc43)c2=O)cc1,.,.,.,11.8%,.,.,.
O=C(NCCc1ccccc1)C1CCCN1S(=O)(=O)c1ccccc1 (stereo not given),3.4%,21.9*,8.1,2.0%,0.2%,-2.5%,4.3%
SMILES,SARS PLpro yeast,Shiga inhibitor,CHX counter-1,AmpC detergent,AmpC inh no detg,AMA1-RON2 inh,CHX counter-2
O=C(CNC(=O)c1ccccc1Cl)NC1CCN(Cc2ccccc2)CC1,0.8%,-11.3,-3.9,-6.8%,-11.6%,1.2%,.
O=C(O)c1ccc(C2NCC(c3ccccc3Cl)c3c2[nH]c2ccccc32)cc1 (stereo not given),-0.6%,-9.8,-1.8,-4.4%,52.2%,-3.7%,.
O=C(Nc1ccc(NC(=O)c2ccncc2)cc1)c1ccncc1,-0.2%,-7.9,-4.4,4.6%,-11.4%,.,.
CC(=O)[C@@H]1[C@@H]2C(=O)N(c3ccc(F)c(Cl)c3)C(=O)[C@@H]2C2c3ccccc3C=CN21 (stereo not given in full),13.7%,+,-2.5,1.7%,-30.3%,.,-0.8%
CS(=O)(=O)c1ccc2nc(NC(=O)c3cccs3)sc2c1,-11.1%,8.9,-1.8,1.8%,-22.1%,11.6%,.
Cc1cccc(C(=O)NCCNC(=O)c2ccco2)c1,1.1%,-2.9,-3.0,-11.1%,-4.8%,21.2%,.
O=C(Nc1ncn[nH]1)c1ccc(Cl)c(S(=O)(=O)N2CCCCCC2)c1,6.0%,-21.1,-0.5,?,-5.1%,79.3%,.
CCOc1ccc2nc(NC(=O)CN3CCN(c4ccccn4)CC3)sc2c1,.,55.7*,13.5,-3.7%,.,23.7%,3.7%
Cc1cccc(C(=O)Nc2nnc(SCC(=O)NC3CC3)s2)c1,4.1%,53.3*,-3.0,-3.7%,-20.7%,-3.5%,?
Nc1ccc(C(=O)NC2CCSc3ccccc32)cc1[N+](=O)[O-] (stereo not given),-8.7%,28.0*,18.2,-4.9%,144.2%,-8.9%,?
COc1ccc(N2CCN(C(=O)C3CCCN(S(=O)(=O)c4ccc(C)cc4)C3)CC2)cc1 (stereo not given),1.0%,-5.3,-1.4,0.7%,105.9%,-7.3%,.
Cc1cc(C)nc(SCc2nc3ccccc3n2C)n1,0.4%,41.0*,12.7,-7.9%,-11.6%,5.7%,8.4%
Cc1ccc(O)c(NC(=O)c2cc(C)no2)c1,-1.9%,38.0*,0.9,-4.7%,-7.5%,-5.1%,5.9%
CC1CCN(C(=O)C2CCN(c3nnc(-n4cccc4)s3)CC2)CC1,-2.2%,14.4,24.8,?,22.5%,0.9%,.
c1ccc(C2CC3CC(c4ccccc4)N2O3)cc1 (stereo not given),.,.,.,.,.,2.7%,.
CCN(C1CCCCC1)S(=O)(=O)c1ccc(S(=O)(=O)NCc2ccncc2)cc1,8.2%,38.8*,0.8,?,10.8%,-13.6%,-4.3%
COc1ccc(-c2nc(NC(=O)CSc3nnc4ccccn34)ns2)cc1,1.6%,44.2*,2.2,?,-14.9%,-5.1%,?
Cc1cc(Nc2ccc(C)c(C)c2)n2cnnc2n1,.,.,.,3.4%,.,.,.
